Consider 24 molecules from PubChem BioAssay (EPA / NIEHS).

“And” between values parts separate entries of the source, which are not always exact repeats. Equal values may be shown once. The source holds several records for some structures; these can differ, active in one and inactive in another. The source made the active and inactive calls. Rule for the calls: active = hit-call score of the fitted dose curve at least 0.9, where 1 is the maximum; inactive = score below 0.9.

This assay can be described thus: CCTE_Shafer_MEA_dev_correlation_coefficient_mean: CCTE's Neural Network Formation Assay for Mean Correlation Coefficient, Shafer Lab (AID 2284093).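 For AC50: well mean pairwise spike train correlation integrated as AUC over recording days 5 to 12.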 The method, then: CCTE_Shafer_MEA_dev assay is conducted using Axion Biosystems 48 well microelectrode array (MEA) plates and Maestro recording system. Each well of the MEA plate contains a grid of 16 microelectrodes embedded in the culture surface. Electrically active cells, such as neurons, can be cultured over the electrodes, and electrical activity in these cells can be recorded extracellularly. The spontaneous firing of neurons is captured from each electrode on a microsecond timescale providing both temporally and spatially precise data. […] The CCTE_Shafer_MEA_dev assay uses primary cultures of rat cortical neurons. Recordings are made on days post-plating 5, 7, 9 and 12. As these cultures mature over time, neural networks develop functional activity and form cohesive networks in which electrical activity can be highly coordinated. CCTE_Shafer_MEA_dev_correlation_coefficient_mean is 1 of 19 assay components of the CCTE_Shafer_MEA_dev assay. It measures the correlation coefficent of spikes (action potential firings) between every pair of electrodes in a well during a recording in a microelectrode array (MEA) using Axion Biosystems Maestro 768 channel amplifier with the AxIS adaptive spike detector. The pairwise correlations are averaged across active electrodes to report a well-mean value. To collapse across multiple recordings made on days post-plating 5, 7, 9 and 12, the trapezoidal area-under-the-curve of the component is calculated.Data from the assay component CCTE_Shafer_MEA_dev_correlation_coefficient_mean was analyzed into 1 assay endpoint. This assay endpoint, CCTE_Shafer_MEA_dev_correlation_coefficient_mean, was analyzed in the negative analysis fitting direction relative to DMSO as the negative control and baseline of activity. Using a type of functional reporter, gain or loss-of-signal activity can be used to understand electrical activity.
On the day prior to culture, each well was coated thoroughly with 150 uL of 0.05% polyethyleneimine (PEI, Sigma Cat P3143) in 50 mM HEPES (Sigma Cat H7523) at a pH of 8. The plate was incubated at 37C for one hour. PEI was rinsed out with 500 uL of sterile water three times. Plates were stored at 4C until the day of culture. This culture was plated at a seeding density of 1.5 x 10^5 cells/well on a 48-well MEA plate, prepared as described above. Cells were administered via a 25 uL media/laminin ([…]; Sigma Cat L2020-1MG) drop directly onto the microelectrode array, as adding the cells with the laminin results in better attachment than pre-coating with laminin. After 2 hours, an additional 475 uL of cortical media was added and the cells returned to the incubator. Exposure starts at day 0 of plating and is continued over twelve days of network development until the experiment is terminated. Cells are fed with fresh medium on DIV 5 and 9, following the recordings on those days. The entire volume of media in the well is exchanged and any vehicle or compound treatment is renewed. Complete details are found in OP-NHEERL/ISTD/SBB/TJS/2015-03-r0 (available on request, email shafer.tim@epa.gov). Measurement of the electrical activity is non-invasive, and recordings can be made from the same plate over multiple different days of the culture. In cortical neurons, this allows for the measurement of extracellular action potentials over the period during which networks form in the MEA plate.
On to `C=CC(=O)OCC(F)(F)C(F)F`, for which the AC50 was 11.3 µM (active).

Turning to `CCCCC(CC)COP(=O)(Oc1ccccc1)Oc1ccccc1` (stereo not given), the molecule was classed as inactive.

`CCOc1ccc(C(C)(C)COCc2cccc(Oc3ccccc3)c2)cc1`: the concentration at half-maximal activity (AC50) was 10 µM (active).

Regarding `CCC1(c2ccccc2)C(=O)N=C(O)NC1=O` (stereo not given), the result was inactive.

As for `c1cc2c3c(cccc3c1)CC2`, the molecule was classed as inactive.

Consider `CCOP(=S)(OCC)SCSCC`, for which the AC50 is 74.5 µM (active) and 13 µM (active).

As to `CC(O)C(F)(F)C(F)(F)F` (stereo not given), the call was inactive.

In the case of `OCC(F)(F)OC(F)(F)C(F)(F)OC(F)(F)C(F)(F)OC(F)(F)CO`, the outcome was inactive.

Regarding `O=C(O)C1C(C(=O)O)C2(Cl)C(Cl)=C(Cl)C1(Cl)C2(Cl)Cl` (stereo not given), the result was inactive.

For the molecule `c1ccc(OP(Oc2ccccc2)Oc2ccccc2)cc1`, the outcome was inactive.

As for `O=P1(N(CCCl)CCCl)NCCCO1` (stereo not given), the result was inactive.

`CCCCC(CC)COC(=O)c1c(Br)c(Br)c(Br)c(Br)c1C(=O)OCC(CC)CCCC` (stereo not given): the outcome was inactive.

In the case of `O=S(=O)(c1ccc(O)cc1)c1ccc(O)cc1`, the result was inactive.

As for `CO/N=C(/C(=O)OC)c1ccccc1COc1ccccc1C`, the AC50 was 0.765 µM (active).

Take `O=C(O)C(F)(F)OC(F)(F)C(F)(F)OC(F)(F)F`: the AC50 was 3.78 µM (active).

As to `O=C(O)C(F)(OC(F)(F)C(F)(F)C(F)(F)F)C(F)(F)F` (stereo not given), the call was inactive.

`O=P(Oc1ccccc1)(Oc1ccccc1)Oc1ccccc1`: the result was inactive.

With `OCC(F)(F)OC(F)(F)C(F)(F)OC(F)(F)C(F)(F)OC(F)(F)F`, the molecule was classed as inactive.

`ClC1=C(Cl)C2(Cl)C3C(Cl)C(Cl)CC3C1(Cl)C2(Cl)Cl` (stereo not given): the AC50 was 7.71 µM (active).

On to `CC(C)(C)c1ccccc1OP(=O)(Oc1ccccc1)Oc1ccccc1`, for which the molecule was called inactive and the half-maximal activity concentration (AC50) is 24.4 µM (active).

Take `O=C(O)C=CC(F)(C(F)(F)F)C(F)(F)F`: the molecule was classed as inactive.

With `O=C(O)C(F)(F)C(F)(F)C(=O)O`, the AC50 is 1.81 µM (active).

Turning to `O=C(O)C(F)(F)OC(F)(F)C(F)(F)OC(F)(F)C(=O)O`, the call was inactive.

On to `OCC(F)(F)OC(F)(F)C(F)(F)OC(F)(F)CO`, for which the molecule was called inactive.

As a reminder, the AC50 is the concentration giving half of the maximal activity seen.
